Results on 17 compounds are retold here after ChEMBL document CHEMBL2218924, “A broad activity screen in support of a chemogenomic map for kinase signalling research and drug discovery” (Biochem J, 2013).

For experiment [1], the target named is Mast/stem cell growth factor receptor Kit (Homo sapiens) (UniProt P10721). As to conditions: at 1 µM; call rule not given here.
Experiment [2] shares this target. As to conditions: at 10 µM.
The target in experiment [3] is Proto-oncogene tyrosine-protein kinase Src (Homo sapiens) (UniProt P12931). Particulars: at 1 µM.
Sequence of Proto-oncogene tyrosine-protein kinase Src (Homo sapiens) (P12931 2-536 limits assumed): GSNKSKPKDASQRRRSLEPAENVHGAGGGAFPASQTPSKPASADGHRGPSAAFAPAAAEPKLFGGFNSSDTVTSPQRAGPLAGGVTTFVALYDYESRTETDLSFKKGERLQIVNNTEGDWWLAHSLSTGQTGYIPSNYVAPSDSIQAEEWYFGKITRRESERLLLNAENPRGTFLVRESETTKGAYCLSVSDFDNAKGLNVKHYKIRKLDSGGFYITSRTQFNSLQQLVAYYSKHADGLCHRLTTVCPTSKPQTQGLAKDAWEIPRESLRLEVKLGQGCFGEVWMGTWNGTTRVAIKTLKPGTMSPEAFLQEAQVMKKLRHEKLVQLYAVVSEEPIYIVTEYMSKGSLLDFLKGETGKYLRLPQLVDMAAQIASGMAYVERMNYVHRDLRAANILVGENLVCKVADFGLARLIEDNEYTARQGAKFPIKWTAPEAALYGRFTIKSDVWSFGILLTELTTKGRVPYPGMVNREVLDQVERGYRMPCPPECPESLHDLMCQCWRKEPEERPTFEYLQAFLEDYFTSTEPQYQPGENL
For experiment [4] the target is unchanged. Particulars: at 10 µM.
Experiment [5] deals with T1, Eukaryotic elongation factor 2 kinase (Homo sapiens) (UniProt O00418).
T1 sequence (whole entry): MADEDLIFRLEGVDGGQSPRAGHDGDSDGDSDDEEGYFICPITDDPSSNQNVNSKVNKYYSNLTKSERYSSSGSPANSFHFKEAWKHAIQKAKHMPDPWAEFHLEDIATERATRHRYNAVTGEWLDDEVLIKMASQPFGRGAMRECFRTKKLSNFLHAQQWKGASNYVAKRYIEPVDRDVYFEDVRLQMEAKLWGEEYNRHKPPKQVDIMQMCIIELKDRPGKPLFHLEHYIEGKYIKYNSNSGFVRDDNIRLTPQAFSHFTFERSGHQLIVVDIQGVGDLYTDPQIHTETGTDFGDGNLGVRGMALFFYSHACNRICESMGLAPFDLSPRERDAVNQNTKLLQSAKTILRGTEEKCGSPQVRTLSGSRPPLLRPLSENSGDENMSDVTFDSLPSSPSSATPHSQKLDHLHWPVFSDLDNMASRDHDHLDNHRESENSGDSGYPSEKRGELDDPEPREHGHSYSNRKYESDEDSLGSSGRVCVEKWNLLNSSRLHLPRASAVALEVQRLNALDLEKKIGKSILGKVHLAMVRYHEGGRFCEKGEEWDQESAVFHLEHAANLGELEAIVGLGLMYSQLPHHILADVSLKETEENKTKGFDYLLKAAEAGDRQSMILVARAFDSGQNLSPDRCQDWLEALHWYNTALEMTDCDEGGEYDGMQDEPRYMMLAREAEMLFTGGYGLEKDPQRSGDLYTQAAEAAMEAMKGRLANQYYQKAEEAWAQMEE
As to conditions: at 1 µM.

In experiment [6] the target is T1, Eukaryotic elongation factor 2 kinase (Homo sapiens). As to conditions: at 10 µM.
In experiment [7] the target is Serine/threonine-protein kinase mTOR (Homo sapiens) (UniProt P42345). As to conditions: at 1 µM.
The target is the same in experiment [8]. As to conditions: at 10 µM.
For experiment [9] the target is unchanged. As to conditions: at 1 µM. This is another data set of the same source.
Experiment [10] has the same target. As to conditions: at 10 µM. The source holds these as a separate data set.

Sequence of Mast/stem cell growth factor receptor Kit (Homo sapiens) (P10721 whole entry): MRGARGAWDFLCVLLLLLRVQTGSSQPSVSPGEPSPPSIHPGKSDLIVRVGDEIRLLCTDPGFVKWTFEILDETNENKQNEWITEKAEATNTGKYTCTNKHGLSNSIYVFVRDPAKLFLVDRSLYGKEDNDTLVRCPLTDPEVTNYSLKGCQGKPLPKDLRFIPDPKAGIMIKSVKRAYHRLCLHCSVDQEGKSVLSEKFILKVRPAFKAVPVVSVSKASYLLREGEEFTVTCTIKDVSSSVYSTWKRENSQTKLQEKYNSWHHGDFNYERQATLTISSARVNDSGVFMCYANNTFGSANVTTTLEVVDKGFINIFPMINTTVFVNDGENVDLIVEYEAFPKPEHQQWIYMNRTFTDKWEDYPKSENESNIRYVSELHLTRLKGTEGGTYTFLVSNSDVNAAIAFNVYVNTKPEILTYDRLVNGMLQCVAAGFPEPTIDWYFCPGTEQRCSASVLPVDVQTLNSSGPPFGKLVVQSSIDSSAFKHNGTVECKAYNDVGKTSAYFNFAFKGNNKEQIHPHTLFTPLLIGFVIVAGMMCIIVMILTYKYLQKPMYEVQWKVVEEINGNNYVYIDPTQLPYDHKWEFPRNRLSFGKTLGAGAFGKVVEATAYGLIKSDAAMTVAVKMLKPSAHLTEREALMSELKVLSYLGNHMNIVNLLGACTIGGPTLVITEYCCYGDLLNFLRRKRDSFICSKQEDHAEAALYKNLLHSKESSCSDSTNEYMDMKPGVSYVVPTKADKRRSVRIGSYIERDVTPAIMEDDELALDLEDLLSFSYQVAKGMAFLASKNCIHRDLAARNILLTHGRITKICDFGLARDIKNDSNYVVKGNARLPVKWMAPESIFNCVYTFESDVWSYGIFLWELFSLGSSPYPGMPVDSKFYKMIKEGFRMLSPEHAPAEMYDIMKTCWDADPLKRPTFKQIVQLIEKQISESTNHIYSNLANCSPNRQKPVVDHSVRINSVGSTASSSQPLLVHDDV

For orientation: residual activity means the signal under treatment as a percentage of the control signal. Turning to `CC(C)n1cnc2c(NCc3ccccc3)nc(NCCCO)nc21`, the residual activity in experiment [1] was 111%; in experiment [2], 98%; in [3] it was 100%; in [4] it was 86%; in experiment [5], 108% (inactive); in [6] it was 98%. Besides, the residual activity in experiment [7] is 109%; in [8], 114%; in [9], 116%; in experiment [10] it was 104%.

As for `O=C1Nc2cc(Br)ccc2/C1=C1/Nc2ccccc2/C1=N\O`, the residual activity was 18% in experiment [1]; 21% in experiment [2]; 2% in experiment [3]; 3% in experiment [4]; 94% (inactive) in [5]; 89% in experiment [6]. Further, the residual activity in [7] was found to be 76%; in experiment [8] it was 76%; in [9], 119%; in experiment [10], 82%.

Regarding `CCC(=O)Nc1ccc2ncnc(Nc3cccc(Br)c3)c2c1`, the residual activity in [1] was 109%; in experiment [2] it was 103%; in experiment [3] it was 88%; in experiment [4], 89%; in experiment [5], 94% (inactive); in experiment [6], 107%. Also, the residual activity came to 106% in [7], 104% in [8], 123% in [9] and 101% in experiment [10].

Regarding `O=C(Nc1cccc(Nc2cc(Nc3cccc(C(F)(F)F)c3)ncn2)c1)C1CC1`, the residual activity in experiment [1] turned out to be 106%; in experiment [2], 100%; in experiment [3] it was 110%; in experiment [4] it was 64%; in experiment [7], 105%; in experiment [8] it was 105%. Also, the residual activity in experiment [9] amounted to 104%; in [10], 102%.

Turning to `CN(C)c1ccc(/C=C2\C(=O)Nc3ccccc32)cc1`, the residual activity in experiment [1] came to 24%; in experiment [2], 4%; in experiment [3], 87%; in [4], 85%; in experiment [7], 78%; in experiment [8] it was 101%. Besides, the residual activity in experiment [9] turned out to be 78%; in experiment [10], 89%.

Consider `CCN(CC)CCCCN1c2ccccc2Oc2ccc(Cl)cc21`, for which the residual activity in experiment [1] is 121%; in [2], 107%; in experiment [3], 81%; in [4], 109%; in experiment [5], 104% (inactive); in experiment [6], 131%. Further, the residual activity amounted to 110% in experiment [7], 110% in experiment [8], 70% in [9] and 98% in experiment [10].

`O=C(Nc1cccc(Nc2nccc(Nc3cccc(C(F)(F)F)c3)n2)c1)C1CC1`: the residual activity in experiment [1] is 94%; in [2], 46%; in experiment [3], 56%; in [4] it was 12%; in experiment [5] it was 93% (inactive); in experiment [6] it was 101%. In addition, the residual activity in [7] came out at 79%; in [8] it was 83%; in [9], 71%; in experiment [10] it was 84%.

On to `COc1ccc(S(=O)(=O)N(CCO)c2ccccc2CN(C)C/C=C/c2ccc(Cl)cc2)cc1`, for which the residual activity in experiment [1] is 115%; in experiment [2] it was 100%; in [3], 116%; in experiment [4] it was 90%; in experiment [7] it was 109%; in [8], 96%. For the same compound, the residual activity in [9] came out at 97%; in [10] it was 101%.

For `O=C1NC(=O)/C(=C/c2ccc3c(c2)OC(F)(F)O3)S1`, the residual activity in experiment [1] is 116%; in [2], 102%; in experiment [3] it was 91%; in experiment [4] it was 106%; in experiment [5] it was 85% (inactive); in [6], 104%. Besides, the residual activity in experiment [7] came out at 82%; in experiment [8] it was 90%; in experiment [9] it was 106%; in [10], 104%.

Take `Cn1cnc2cc3c(Nc4cccc(Br)c4)ncnc3cc21`: the residual activity in [1] is 114%; in experiment [2], 92%; in experiment [3], 64%; in [4], 32%; in experiment [7] it was 102%; in experiment [8], 105%. In addition, the residual activity in experiment [9] is 104%; in experiment [10], 97%.

For `Oc1c2ccccc2c2c3c(cccc13)N=N2`, the residual activity in [1] was found to be 91%; in experiment [2], 30%; in experiment [3], 89%; in experiment [4], 64%; in experiment [6], 92%; in experiment [7], 104%. In addition, the values for the residual activity in experiment [8] and in experiment [10] were 77% and 84%, respectively.

For `COc1ccc(CNc2nc(N(CCO)CCO)nc3c2ncn3C(C)C)cc1`, the residual activity in [1] is 91%; in experiment [2], 66%; in experiment [3], 104%; in experiment [4], 82%; in experiment [5], 106% (inactive); in experiment [6] it was 101%. Moreover, the residual activity in [7] was found to be 106%; in experiment [8] it was 97%; in experiment [9] it was 128%; in experiment [10], 99%.

On to `CC[n+]1c(/C=C/N(C)c2ccccc2)n(-c2ccccc2)c2ccc(-c3nc4ccccc4s3)cc21`, for which the residual activity in [1] worked out at 123%; in [2] it was 106%; in [3], 85%; in experiment [4], 128%; in experiment [7], 85%; in experiment [8], 86%. For the same compound, the residual activity turned out to be 84% in experiment [9] and 79% in experiment [10].

As to `COc1cc2ncc(-c3ccccc3)nc2cc1OC`, the residual activity in experiment [1] was 84%; in experiment [2] it was 24%; in [3], 88%; in [4] it was 95%.

Consider `C[C@@H](N)[C@H]1CC[C@H](C(=O)Nc2ccncc2)CC1`, for which the residual activity in experiment [1] is 107%; in [2] it was 106%; in [3], 100%; in experiment [4] it was 103%; in experiment [5] it was 96% (inactive); in experiment [7] it was 105%. Besides, the residual activity was 99% in experiment [8], 109% in experiment [9] and 117% in [10].

`O=[N+]([O-])c1ccc(-c2nc(-c3ccc(F)cc3)c(-c3ccncc3)[nH]2)cc1`: the residual activity in experiment [1] is 123%; in [2], 110%; in experiment [3], 113%; in experiment [4], 90%; in experiment [5] it was 108% (inactive); in experiment [6], 94%. The residual activity in experiment [7] is 110%; in [8], 112%; in experiment [9], 126%; in [10], 71%.

On to `CNc1cc2c(Nc3cccc(Br)c3)ncnc2cn1`, for which the residual activity in experiment [1] came to 110%; in experiment [2], 106%; in [3], 86%; in experiment [4] it was 78%; in [7], 105%; in [8] it was 104%. For the same compound, the residual activity worked out at 100% in experiment [9] and 107% in experiment [10].
